Experimental data published in PMC5540273 (PLoS ONE, 2017).

Assays:
Settings in all cases: concentration: 1 μM, replicates: in singlicate; n = 1
[1] = test system: TYK2(JH2domain-pseudokinase)
[2] = test system: TYRO3
[3] = test system: ULK1
[4] = test system: ULK2
[5] = test system: ULK3
[6] = test system: T1, VEGFR2
T1 construct: gene KDR

[7] = test system: T2, VPS34
T2 construct: gene PIK3C3

[8] = test system: VRK2
[9] = test system: WEE1
[10] = test system: WEE2
[11] = test system: WNK1
[12] = test system: WNK2
[13] = test system: WNK3
[14] = test system: WNK4
[15] = test system: T3, YANK1
T3 construct: gene STK32A

[16] = test system: T4, YANK2
T4 construct: gene STK32B

[17] = test system: T5, YANK3
T5 construct: gene STK32C

[18] = test system: T6, YES
T6 construct: gene YES1

[19] = test system: T7, YSK1
T7 construct: gene STK25

[20] = test system: T8, YSK4
T8 construct: gene MAP3K19
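Further: KINOMEscan kinase panel screen.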

| Structure (SMILES) | %Inh [1] | %Inh [2] | %Inh [3] | %Inh [4] | %Inh [5] | %Inh [6] | %Inh [7] | %Inh [8] | %Inh [9] | %Inh [10] | %Inh [11] | %Inh [12] | %Inh [13] | %Inh [14] | %Inh [15] | %Inh [16] | %Inh [17] | %Inh [18] | %Inh [19] | %Inh [20] |
| --- | --- | --- | --- | --- | --- | --- | --- | --- | --- | --- | --- | --- | --- | --- | --- | --- | --- | --- | --- | --- |
| CN(C)Cc1ccc(-c2ccc3c(Nc4ccc(Oc5ccccn5)cc4)ccnc3c2)o1 [GW567148] | 18% | 38% | 19% | 0% | 5% | 17% | 0% | 4% | 0% | 2% | 17% | 14% | 46% | 19% | 0% | 0% | 20% | 64% | 0% | 30% |
| CN1CCN(CCCNc2nccc(-c3c(-c4ccc(F)cc4)nn4cc(C(F)(F)F)ccc34)n2)CC1 [GW621581] | 12% | 0% | 20% | 0% | 8% | 0% | 8% | 0% | 0% | 0% | 3% | 13% | 0% | 0% | 0% | 8% | 0% | 1% | 0% | 9% |
| O=C(Nc1cccc(Oc2ccc3nc(NC(=O)C4CC4)cn3n2)c1)c1ccccc1C(F)(F)F | 0% | 36% | 0% | 0% | 1% | 99.8% | 0% | 0% | 22% | 0% | 0% | 0% | 0% | 13% | 0% | 0% | 0% | 50% | 9% | 70% |
| O=C(Nc1ccccc1F)NC1CCN(c2ccnc(Nc3ccc(F)cc3)n2)CC1 [GSK1379800] | 43% | 0% | 0% | 0% | 6% | 0% | 0% | 4% | 21% | 0% | 9% | 6% | 37% | 34% | 0% | 0% | 1% | 4% | 0% | 14% |
| c1ccc(-c2n[nH]cc2Nc2ccnc3ccccc23)nc1 [GW694077] | 96.6% | 0% | 17% | 12% | 8% | 23% | 39% | 50% | 0% | 0% | 0% | 0% | 15% | 4% | 0% | 0% | 0% | 0% | 12% | 99.1% |
| CN(c1ccc(NC(=O)Nc2cc(C(F)(F)F)ccc2F)cc1)c1ccnc(Nc2ccc(S(N)(=O)=O)cc2)n1 [GW809893] | 12% | 77% | 17% | 3% | 76% | 88% | 4% | 0% | 0% | 11% | 6% | 0% | 0% | 0% | 17% | 0% | 17% | 80% | 100% | 99.1% |
| O=C(NC1CCN(c2ccnc(Nc3ccc(F)cc3)n2)C1)c1cc2ccccc2s1 (stereo not shown) [GSK1379716] | 31% | 0% | 0% | 1% | 32% | 0% | 38% | 0% | 50% | 0% | 20% | 22% | 33% | 46% | 0% | 20% | 29% | 20% | 19% | 14% |
| COc1ccc(CNC(=O)NC2CCN(c3ccnc(Nc4ccc(F)cc4)n3)CC2)cc1 [GSK1379788] | 35% | 0% | 0% | 0% | 0% | 0% | 17% | 14% | 39% | 0% | 0% | 7% | 23% | 27% | 7% | 0% | 0% | 0% | 0% | 14% |
| Cl.Cl.NCC(NCc1ccc(-c2ccnc3[nH]ccc23)s1)c1ccccc1 (stereo not shown) [GSK1321565] | 43% | 0% | 67% | 9% | 15% | 17% | 7% | 20% | 13% | 0% | 0% | 11% | 26% | 0% | 0% | 0% | 0% | 0% | 0% | 99.3% |
| Cc1ccc(F)c(C(=O)Nc2cccc(-c3nn4ccccc4c3-c3ccnc(Nc4cccc(F)c4)n3)c2)c1F [GSK361061] | 0% | 86% | 100% | 0% | 11% | 42% | 7% | 0% | 22% | 11% | 0% | 6% | 3% | 0% | 6% | 47% | 6% | 95.3% | 0% | 0% |
| CSc1cccc2c(-c3ccncn3)c(-c3ccc(F)cc3)nn12 [GW514786] | 24% | 0% | 0% | 0% | 3% | 0% | 14% | 23% | 6% | 1% | 0% | 1% | 22% | 24% | 23% | 24% | 2% | 4% | 0% | 0% |
| Cl.Cl.NCC(C(=O)Nc1cc(Br)c(-c2ccnc3[nH]ccc23)s1)c1ccccc1 (stereo not shown) [GSK1269851] | 18% | 0% | 23% | 0% | 15% | 0% | 0% | 0% | 0% | 22% | 7% | 100% | 25% | 11% | 8% | 0% | 0% | 7% | 0% | 95.5% |
| O=C(Nc1cccc(-c2nn3ccccc3c2-c2ccnc(Nc3cccc(C(F)(F)F)c3)n2)c1)c1c(F)cccc1F [GSK292658] | 0% | 67% | 31% | 9% | 5% | 8% | 0% | 0% | 0% | 0% | 5% | 15% | 0% | 27% | 12% | 7% | 23% | 95.2% | 0% | 0% |
| Cc1ccc(C(=O)N2CC[C@@H](O)C2)cc1-n1c(C)cc(OCc2ccc(F)cc2F)c(Br)c1=O | 0% | 0% | 0% | 0% | 0% | 0% | 0% | 0% | 0% | 0% | 0% | 0% | 0% | 0% | 0% | 0% | 0% | 20% | 0% | 0% |
| c1ccc(Oc2ccc(Nc3ccnc4cc(-c5ccc(CNCCN6CCOCC6)o5)ccc34)cc2)nc1 [GW567145] | 13% | 0% | 14% | 0% | 7% | 0% | 2% | 30% | 1% | 0% | 0% | 21% | 43% | 8% | 0% | 0% | 32% | 48% | 2% | 35% |
| COc1ccc(-c2coc3ccc(-c4nnc(SCc5ccc(OC)c(C(F)(F)F)c5)o4)cc23)cc1 | 1% | 16% | 0% | 6% | 16% | 17% | 11% | 0% | 0% | 0% | 0% | 31% | 0% | 4% | 10% | 0% | 0% | 12% | 0% | 20% |
| COC(=O)Nc1nc2cc(Oc3ccc(NC(=O)Nc4cc(C(F)(F)F)ccc4F)cn3)ccc2[nH]1.Cl.Cl [GW681170] | 12% | 0% | 0% | 0% | 13% | 55% | 8% | 22% | 7% | 0% | 6% | 8% | 22% | 39% | 9% | 16% | 0% | 24% | 0% | 87% |
